# Source: PubChem BioAssay
# A selection: hits, their analogues and other compounds. The true share with any hit is near 11%.
# VP16 counter: VP16 counterscreen qHTS for inhibitors of ROR gamma transcriptional activity | Drosophila S2 Gal4-VP16 UAS-luciferase, luminescence, 20 h | Potency, µM (series often up to 53.6 µM), for inactives: top-dose activity, negative = inhibition, usual class: inhibitors | 3.5% of 310,000 active;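 further: Gal4-VP16 expression switched on by copper sulfate through the metallothionein promoter; potency means the concentration at half of the fitted maximal effect; on the % scale 0 is the no-effect control and ±100 the full control effect; nearly all actives have a fitted effect of over 50% in size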
# MCF10A rereplic: A quantitative high throughput screen for small molecules that induce DNA re-replication in MCF 10a normal breast cells. MCF 10A DNA re-replication, Hoechst nuclear intensity, 48 h. Potency, µM (top dose mostly 46.1 µM), for inactives: at the highest dose activity, positive = re-replication, usual class: activators. 2.9% of 350,000 active. AID 624296, 2012; further: potency means the concentration at half of the fitted maximal effect; % of control where 0% means no effect; nearly all actives have a fitted effect of over 50% in size
# RORg inh: qHTS for inhibitors of ROR gamma transcriptional activity. Potency, µM (doses to about 53.6 µM), for the others: at the highest dose activity change, negative = inhibition, hits mostly inhibitors. 5.4% of 310,000 active. Drosophila S2 Gal4-RORgamma UAS-luciferase reporter, 20 h. AID 2551, 2010. Nuclear receptor ROR-gamma (Mus musculus), P51450; further: potency means the concentration at half of the fitted maximal effect; on the % scale 0 is the no-effect control and ±100 the full control effect; nearly all actives have a fitted effect of over 60% in size
# Target sequence (P51450 whole entry, looked up, the tested form may be a part): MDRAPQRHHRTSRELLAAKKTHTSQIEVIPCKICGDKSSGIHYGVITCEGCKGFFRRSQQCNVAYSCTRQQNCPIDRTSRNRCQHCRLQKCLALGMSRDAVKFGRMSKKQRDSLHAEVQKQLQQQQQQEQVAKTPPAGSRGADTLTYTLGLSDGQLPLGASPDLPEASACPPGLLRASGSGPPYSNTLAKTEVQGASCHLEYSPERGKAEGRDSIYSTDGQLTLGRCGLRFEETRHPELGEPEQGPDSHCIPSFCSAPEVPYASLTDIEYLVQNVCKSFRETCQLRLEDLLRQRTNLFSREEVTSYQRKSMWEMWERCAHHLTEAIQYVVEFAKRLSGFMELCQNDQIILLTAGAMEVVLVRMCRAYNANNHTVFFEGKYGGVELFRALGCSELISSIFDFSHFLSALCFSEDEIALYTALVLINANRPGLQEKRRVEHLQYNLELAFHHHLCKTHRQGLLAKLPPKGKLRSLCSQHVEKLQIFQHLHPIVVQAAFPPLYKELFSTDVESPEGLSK
#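 Stably transfected Drosophila Schneider cells are the test system, with ROR gamma fused to Gal4 and luciferase under UAS control; luminescence is read after 20 hr of 700 uM copper sulfate induction at ambient temperature.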
# IL-1B inflam inh: qHTS for Inhibitors of Inflammasome Signaling: IL-1-beta AlphaLISA Primary Screen | THP-1 LPS/ATP IL-1B secretion, AlphaLISA, 16 h; hits give low values | activity change, % at 57.5 µM | 4.7% of 360,000 active | AID 743279, 2014; in the data active means activity change below about -50%; inconclusive means mostly about -30% to -49%; further: on the % scale 0 is the no-effect control and ±100 the full control effect
#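 THP-1 cells pretreated 1 hr with compounds (up to 57.5 uM final), then stimulated with LPS (250 ng/mL final) plus ATP (1.25 mM final); secreted IL-1B measured by AlphaLISA after 16 hr, decreased signal indicating inhibition.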
# SW480 rereplic: A quantitative high throughput screen for small molecules that induce DNA re-replication in SW480 colon adenocarcinoma cells; Potency, µM (top dose mostly 46.1 µM), for the others: at the highest dose re-replication activation, actives largely listed as activators; AID 624297, 2012; SW480 DNA re-replication, Hoechst DNA content imaging, 48 h; 1.8% of 340,000 active; further: potency means the concentration at half of the fitted maximal effect; % of control where 0% means no effect; nearly all actives have a fitted effect of over 55% in size
#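 Hoechst fluorescence of nuclei (405 nm excitation, 500-530 nm emission) measured by plate-scanning imager after 48 hr compound exposure at 37 C; re-replication scored as increased number of nuclei with elevated intensity.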
# Active calls of the source: *; ? = inconclusive; . = not tested or not shown; ! = not confirmed by another sample; [ ] = dose if it differs, or a comment. Unless noted, the call rests on the fitted dose curve; in most records, active means well fitted curve in the direction sought with a large enough effect; inconclusive means small, poorly fitted or top-dose-only effect, or another doubt; inactive means no such curve, though single readings can be large; an effect the other way counts as inactive or inconclusive.
SMILES,VP16 counter,MCF10A rereplic,RORg inh,IL-1B inflam inh,SW480 rereplic
CN(C)c1ccc(NC(=O)CCN2CCN(c3ccccn3)CC2)cc1,-7.4%,3.1%,-19.6%,-21.9,-0.9%
COC(=O)c1cn(CC(=O)N2C(C)CCCC2C)c2ccccc12 (stereo not given),17.0%,?,4.0%,4.2,-5.5%
CCOc1ccc(-n2ccnc2SCC(=O)N2CCCc3ccccc32)cc1,?,-4.4%,7.08µM*,?,-0.8%
COCc1cc(C)nc2sc(C(=O)Nc3cccc(OC)c3)c(N)c12,-10.8%,10.3µM*,-10.2%,?,18.4µM*
Cc1ccc2c(=O)c3ccccc3n(CCCN)c2c1C,15.8µM*!,.,11.2µM*!,.,.
CN(C)c1ccc(NC(=O)CSc2nc(C3CC3)nc3ccccc23)cc1,-14.7%,?,-13.1%,-16.5,?
CCn1c(C)nc2cc(-c3nc4n(n3)Cc3ccccc3-4)ccc21,0.0447µM*,16.6%,0.891µM*,?,-13.6%
COc1ccc(NC(=O)C(=O)N/N=C\c2ccc(CNC(=O)C(=O)Nc3ccc(C)c(C)c3)o2)c(OC)c1,3.16µM*,?,11.0%[1.91 µM],28.0,2.91µM*
COc1ccc(C(=O)C2CCCN(Cc3cnc(N4CCCC4)s3)C2)cc1OC (stereo not given),5.0%,-1.6%,12.8%,13.4,-0.8%
Cc1nc(NC2CCCCC2)c2nc(-c3ccccc3)n(C(C)CN(C)C)c2n1 (stereo not given),-1.4%,.,10µM*,.,.
COc1ccc(C(=O)NCc2cccnc2)cc1Br,-2.8%,-18.0%,0.1%,18.5,-11.5%
COc1cccc(N2CCN(C(=O)c3[nH]c(C)c(C(C)=O)c3C)CC2)c1,12.0%,?,-37.1%,32.0,7.08µM*
CCn1c(=O)c2ccccc2n2c(SCC(N)=O)nnc12,.,-13.3%,.,-0.5,-0.6%
O=C(NC(=S)Nc1nc(-c2ccc([N+](=O)[O-])cc2)cs1)c1ccco1,?,3.1%,2.24µM*,19.0,0.5%
Cc1ccccc1C(=O)NC(=S)Nc1ccccc1C(=O)O,24.2%,18.7%,21.4%,18.0,-4.3%
O=C(Nc1ccccc1)Nc1ccc(F)c([N+](=O)[O-])c1,2.8%,14.6µM*,?,-90.4*,2.7%
O=C(NC(=S)Nc1ccc(CN2CCOCC2)cc1)c1cccc([N+](=O)[O-])c1,?,1.0%,?,32.4,-9.1%
Cc1nn(-c2ccccc2)c(C)c1/C=N/NC(=O)c1cc(-c2ccc(Br)s2)[nH]n1,-0.5%[0.365 µM],4.11µM*,?,43.5,14.6µM*
CCc1ccc(-c2cn(C3CCCCC3)c(=S)[nH]2)cc1,?,?,0.708µM*,-68.4*,3.5%
CCn1c(SC(C)C(=O)NC2CCCC2)nc2cc(S(N)(=O)=O)ccc21 (stereo not given),.,5.6%,.,-1.5,13.0%
CC(C)(C)OC(=O)N/N=C/c1c[nH]c2ccccc12,-8.0%,-0.1%,13.6%,8.0,-9.1%
CCCn1c2ccccc2c2nc3ccccc3nc21,13.5%,22.4µM*,3.6%,-1.1,?
O=C(O)C1CCN(C(=O)CSc2nc3cc(Cl)ccc3c(=O)n2Cc2ccccc2)CC1,19.9%,11.0%,-5.7%,32.4,-6.8%
CCOc1ccc(-c2c(C(=O)N/N=C/c3ccc(Cl)cc3)nnn2-c2nonc2N)cc1,?,-4.3%,?,2.7,-8.8%
Cc1cc(NCCNC2=CC(=O)CCC2)nc2ccccc12,8.1%,-4.5%,14.7%,19.6,-4.9%
SMILES,VP16 counter,MCF10A rereplic,RORg inh,IL-1B inflam inh,SW480 rereplic
COc1ccc(/C=C/C(=O)Nc2cc(C(F)(F)F)ccc2Cl)cc1,-17.9%,?,-3.9%,18.3,16.6%
O=C(Nc1cccnc1)c1cccc(S(=O)(=O)Nc2cccc(Cl)c2)c1,.,5.2%,.,-23.3,-17.0%
COc1ccc(Br)cc1CN(C)C(=O)CNC(=O)c1ccc2ccccc2c1,-2.7%,19.8%,11.0%,-75.4*,-3.2%
Nc1ccc2nc(-c3cccnc3)[nH]c2c1,7.1%,0.0%,30.7%,24.7,-3.9%
Cc1cc(NC(=O)CSc2nnnn2C)n(-c2ccccc2)n1,-2.2%,6.51µM*,-2.8%,9.6,4.11µM*
S=C(Nc1cccc(Cl)c1)NC1CC2CCCC(C1)N2C1CCCC1 (stereo not given),4.2%,10.3%,0.1%,-6.9,0.3%
CN(CC(=O)Nc1cccc(F)c1)C(=O)c1cccc(S(=O)(=O)N2CCN(c3ccc(F)cc3)CC2)c1,.,8.7%,.,-1.3,-23.5%
O=c1cc(CSc2nc(NCc3ccc(Cl)cc3)c3ccccc3n2)nc2ccc(Cl)cn12,.,8.9%,.,23.0,-9.0%
Cc1ccc(C(=O)Nc2nc3ccccc3c(=O)s2)cc1,?,0.4%,14.1µM*,-93.8*,-4.0%
CN(C)CCNc1cccc2sc3ccc(O)cc3c(=O)c12,.,.,.,-94.7*,.
COc1ccc(Nc2nccc3c2ncn3C)cc1,.,5.9%,.,-14.3,-6.9%
Cc1cc(N/N=C/c2cccc([N+](=O)[O-])c2)nc(-n2nc(C)cc2C)n1,1µM*,?,0.112µM*,11.5,3.66µM*
Cc1ccc(S(=O)(=O)N2[C@H](CC(=O)c3cccs3)OC[C@@H]2C(C)C)cc1,.,.,.,29.9,.
Cc1ccc(OCC(=O)Nc2ccc(N3CCN(C(=O)c4ccco4)CC3)cc2)cc1C,-10.3%,?,31.3%,-82.0*,-2.0%
Cn1c(/C(C#N)=C/C2CC=CCC2)nc2ccccc21 (stereo not given),?,-2.0%,?,-96.2*,-9.0%
O=C(N/N=C/C=C/c1ccccc1[N+](=O)[O-])c1cccnc1,0.3%,0.9%,0.3%,18.4,2.1%
CCN(CC)C(=O)C1=C(C)N(Cc2ccc(OC)cc2)C(=O)C(CC(=O)NCCN2CCOCC2)C1 (stereo not given),.,.,.,14.4,.
O=[N+]([O-])c1cc(/C=N\Nc2nc(-c3ccccc3)cs2)ccc1O,-3.1%,29.4%,?,-15.1,7.1%
CCC(C)c1ccccc1N1CC(C(=O)Nc2ccc(S(=O)(=O)N3CCOCC3)cc2)CC1=O (stereo not given),.,5.9%,.,-8.6,0.8%
O=C1[C@H]2CCCC[C@H]2C(=O)N1CCCCN1CCN(c2nsc3ccccc23)CC1,1.2%,?,-5.7%[10 µM],-65.0*,?
CC(C)NC(=O)C1(C)CCN1CCC(=O)c1ccccc1 (stereo not given),.,.,.,7.5,.
O=C(NC(=S)N1CCN(Cc2ccccc2)CC1)c1ccco1,3.55µM*,0.0%,0.891µM*,27.4,-9.6%
Cc1noc(C)c1-c1cc(NCc2ccccc2)ncn1,8.0%,.,-13.6%,.,.
